# Bioassay records deposited in PubChem BioAssay by several laboratories.
# In the library only some 2.9% were active in any assay of this set; here they are far more common.
# Mtb BioA inh: BioA (M. tuberculosis) enzyme inhibition; 360,000 compounds, 0.096% hits; inhibition, % at 9.99 µM; purified M. tuberculosis BioA enzyme, plate reader; in the data active = inhibition above about 40%
# Mtb hypoxia rep: reduces hypoxia-regulated biosensor signal in M. tuberculosis | AID 1159583 | M. tuberculosis hypoxia-regulated fluorescent reporter, fluorescence | fluorescence inhibition, % (no concentration beside the values) | 300,000 compounds, 0.1% hits; in the data active = fluorescence inhibition mostly above about 23%, no sharp cut-off; inactive = mostly below about 17%
# GDH-TPI counter-1: GDH-TPI coupled enzyme inhibition counter-screen | GDH-TPI coupled enzyme counterscreen, NADH absorbance | inhibition, % at 4.8 µM | 360,000 compounds, 1.2% hits | AID 588335; in the data active = inhibition above about 30%;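 note: 0% = DMSO wells and 100% = wells lacking the enzyme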
# FadD28 FP inh: M. tuberculosis FadD28 bisubstrate binding inhibition. inhibition, % at 12.5 µM. FadD28 bisubstrate probe binding, fluorescence polarization. 360,000 compounds, 0.22% hits. AID 588549; in the data active = inhibition above about 8.5%, passing the limit was not always enough
# Mtb FBA inh: inhibitors of M. tuberculosis fructose-bisphosphate aldolase; purified M. tuberculosis FBA, fluorescence read-out; inhibition, % at 1 µM; AID 588726; P9WQA3; 360,000 compounds, 2.3% hits;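 note: 0% = vehicle and 100% = reference inhibitor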
# Target sequence (P9WQA3 whole entry, looked up): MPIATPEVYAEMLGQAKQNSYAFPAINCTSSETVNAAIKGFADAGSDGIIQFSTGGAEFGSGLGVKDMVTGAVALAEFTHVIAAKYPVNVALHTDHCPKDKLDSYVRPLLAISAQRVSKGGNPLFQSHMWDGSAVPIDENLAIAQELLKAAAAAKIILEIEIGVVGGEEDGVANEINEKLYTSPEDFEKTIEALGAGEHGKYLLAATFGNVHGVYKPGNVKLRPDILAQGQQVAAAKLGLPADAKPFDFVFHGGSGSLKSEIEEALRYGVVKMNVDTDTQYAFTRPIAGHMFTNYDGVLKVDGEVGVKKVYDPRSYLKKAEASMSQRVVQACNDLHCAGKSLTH
# Mtb FBA inh conf: Mtb FBA inhibition, confirmed; shares compounds with Mtb FBA inh; purified M. tuberculosis FBA, fluorescence read-out; inhibition, % at 1 µM; 5,600 compounds, 78% hits;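 note: 0% = vehicle wells and 100% = reference inhibitor wells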
# GDH-TPI counter-2: counter-screen for M. tuberculosis FBA inhibitors: GDH-TPI coupled enzyme inhibition | shares compounds with Mtb FBA inh | GDH-TPI coupled enzyme counterscreen, fluorescence | inhibition, % at 1 µM | 5,600 compounds, 81% hits | AID 652141; in the data active = inhibition above about 10%
# * marks the source's active call; other numbers are inactive results; . = no result given; + = active, no number. Cut-off read from the data, not from the text of the source, unless noted: active = inhibition above about 27%; inactive = the rest.
SMILES,Mtb BioA inh,Mtb hypoxia rep,GDH-TPI counter-1,FadD28 FP inh,Mtb FBA inh,Mtb FBA inh conf,GDH-TPI counter-2
CC12CCC(CC1=NOC(=O)c1ccc(F)cc1)C2(C)C (stereo not given),.,3,.,.,.,.,.
CCCC(=O)Nc1ccc2c(c1)C(=O)N(C)[C@H]1CC[C@H](CC(=O)OC)O[C@H]1CO2,-2,.,.,.,.,.,.
Cc1cc2[nH]c(=O)c(=O)[nH]c2cc1S(=O)(=O)NCc1ccccc1,2,3,7,-5,33*,72*,65*
C[C@@H]1CN([C@@H](C)CO)C(=O)c2c(c3ccccc3n2C)-c2ccccc2CO[C@@H]1CN(C)C(=O)[C@@H]1CCCN1C,0,.,.,.,.,.,.
CCCCNC(=O)c1cc2cc(OC)ccc2[nH]1,0,8,12,-2,49*,-4,-7
Cc1cc(-c2nc3ncccc3o2)ccc1NC(=S)NC(=O)c1ccco1,.,5,11,-1,33*,39*,32*
Cc1ccc(S(=O)(=O)Nc2ccc3c(c2)CC(=O)N([C@@H](C)CO)C[C@@H](C)[C@@H](CN(C)Cc2ccccc2)O3)cc1,-1,.,.,.,.,.,.
COc1cc2cc(CN(Cc3cccnc3)C(=O)NCc3ccccc3)c(=O)[nH]c2cc1OC,2,6,26,-2,32*,26,20*
Cc1cc(OCC(=O)N[C@@H](Cc2c[nH]c3ccccc23)C(=O)O)c2c(C)c(C)c(=O)oc2c1,0,.,10,-1,2,.,.
CO[C@@H]1CN(C)C(=O)c2ccc(NC(=O)C3CC3)cc2OC[C@H](C)N(C(=O)C2CCCCC2)C[C@@H]1C,1,.,.,.,.,.,.
O=C(C[C@@H]1CC[C@@H]2[C@H](COC[C@@H](O)CN2C(=O)c2ccccn2)O1)NC1CCC1,0,.,.,.,.,.,.
CNc1ccccc1C(=O)OCC(=O)N(CCOC)c1c(N)n(CC(C)C)c(=O)[nH]c1=O,-2,-2,10,0,92*,+,+
CCCN1CCN(CCCNC(=O)c2cc3c(=O)[nH]c4ccccc4c3s2)CC1,-1,10,5,-2,47*,91*,76*
CC(OC(=O)c1ccc(Cl)c(S(=O)(=O)N2CCc3ccccc32)c1)C(=O)Nc1ncc(Cl)cc1Cl (stereo not given),-5,9,3,0,64*,35*,24*
O=C(C[C@@H]1CC[C@@H](NC(=O)c2ccccc2)[C@H](CO)O1)NCc1ccncn1,-1,.,.,.,.,.,.
O=c1[nH]c(NCCO)nc2c1C1(CCCCC1)Cc1ccccc1-2,-1,.,13,-2,98*,-4,-7
C=CCNC(=O)CSc1ncc2c(n1)-c1c(csc1SC)CC2,1,13,11,-4,99*,82*,59*
COc1ccc(-c2ccc(CCC(=O)O)n2CC(C)C)cc1,.,8,-12,3,41*,48*,30*
CC(C)COC(=O)C(C)Nc1n[nH]c(=S)[nH]c1=O (stereo not given),.,3,11,-3,53*,4,-3
COc1ccc(C(C(=O)NCC2CCCO2)N(C(=O)c2snc(C(N)=O)c2N)c2ccccc2C)cc1OC (stereo not given),-1,-5,14,0,50*,168*,+
CN(Cc1ccccc1)C(=O)COC(=O)c1ccc(Cl)cc1N,.,-2,0,-3,50*,101*,90*
CCC(=O)Nc1c(S(=O)(=O)c2ccccc2)c2nc3ccccc3nc2n1C(C)c1ccccc1 (stereo not given),.,3,27,2,73*,73*,68*
COc1cccc(C(C)=NNS(=O)(=O)c2ccc(Cl)cc2)c1,.,-5,.,.,.,.,.
N#CCC(=O)Nc1ccc(C(=O)OCC(=O)Nc2cccc3ccccc23)cc1,0,.,9,0,2,.,.
CC(=O)N1C(=O)c2cccc3cccc(c23)C(=O)N1C(C)=O,.,15,.,.,.,.,.
CCCCn1c(N)c(C(=O)OCCOC)c2nc3ccccc3nc21,0,3,3,-2,55*,31*,17*
CCCCCCc1c(C)c2ccc(OCC(=O)N3CCC[C@H]3C(=O)O)c(C)c2oc1=O,17,.,27,-11,81*,148*,113*
